# In paper PMC7819943, “Rice protein-binding microarrays: a tool to detect cis-acting elements near promoter regions in rice”:
# In all, about 68,000 sequences were measured (“fluorescence intensity (a.u.)”: median about 9,100, highest 2% from about 16,000 on). What follows is part of a selection rich in the highest values, with near analogues and random picks from the rest.
# Target: OsWRKY34 (Oryza sativa, UniProt Q0JBA9 1-250)
# Experiment: protein-binding microarray (RPBM); PBS, 2% BSA, 51.3 ng/ul salmon testes DNA, 50 uM zinc acetate, 200 nM TF, 25 C, 1 h; high values mean tight binding
# Conditions: protein: recombinant; tags: N-terminal polyhistidine and DsRed monomer fusion (pET32a); label: CyDye5-dUTP incorporated in the synthesized complementary strand; 3' TTTTT single-stranded linker to array surface; dsDNA, one strand shown
# Procedure, shortened: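 Binding signal is defined as the fluorescence intensity of each feature in arbitrary units, read on an Axon 4000B scanner. Transcription factors with N-terminal polyhistidine and DsRed fusions came from E. coli BL21-CodonPlus and were purified on Ni–NTA. They were incubated at 200 nM for 1 h at 25 °C on a custom Agilent array that had been made double-stranded with Cy5-dUTP, with 50 µM zinc acetate present, and the array was washed.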
# OsWRKY34, sequence (Q0JBA9 entry or part of it): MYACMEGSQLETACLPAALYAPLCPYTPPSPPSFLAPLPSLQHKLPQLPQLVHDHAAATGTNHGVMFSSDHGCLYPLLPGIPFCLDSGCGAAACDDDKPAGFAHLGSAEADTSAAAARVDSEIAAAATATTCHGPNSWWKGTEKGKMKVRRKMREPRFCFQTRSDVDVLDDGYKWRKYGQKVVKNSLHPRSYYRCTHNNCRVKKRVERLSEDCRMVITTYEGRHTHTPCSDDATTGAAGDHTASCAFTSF
row,Sequence,binding signal
1,AAGGTGGTGGGGCAGGTGGAGCGGGTGGTCGGGGCGACGCCGGAGTCACCTAGTGCAG,11300 fluorescence intensity (a.u.)
2,GGAGGGGCGGCGATCGAGCAGAGCAGGGGAGGGAATCCTGCGGAGTCACCTAGTGCAG,8310 fluorescence intensity (a.u.)
3,CTCTCTGTGTGTGTGTTTGCTTTCTTGGGCTGTATCGACTCGGAGTCACCTAGTGCAG,11800 fluorescence intensity (a.u.)
4,ATGACGCCGTTGACTTTTTGTCCAACGACCATTCATTTTACGGAGTCACCTAGTGCAG,31300 fluorescence intensity (a.u.)
5,ACACTACCTTAAAGAAACATCAGTGACATCTCCATCACTCCGGAGTCACCTAGTGCAG,8750 fluorescence intensity (a.u.)
6,ATCGGGGTTGTTGTTTTTGTAGCTGCTTAAGCTTTTTATTCGGAGTCACCTAGTGCAG,14100 fluorescence intensity (a.u.)
7,CCCTGGTGTTTGGATTTGGTTGTTCCTCGCGATTGCATTTCGGAGTCACCTAGTGCAG,15600 fluorescence intensity (a.u.)
8,ATCAAAGTTGCTGGGGTTAATTTGGGTTCTTGGTTGTGAACGGAGTCACCTAGTGCAG,15600 fluorescence intensity (a.u.)
9,ATCCTGGACTATGGCTTTCTCTCGTAGCACGATTTTTCTTCGGAGTCACCTAGTGCAG,10600 fluorescence intensity (a.u.)
10,AGCAGAGATTTTTACCACGTGTCTCAACAAATAGCCACATCGGAGTCACCTAGTGCAG,8050 fluorescence intensity (a.u.)
11,CCTCGCCGTCGCCGGTCCTCGTCTCCTCCTCTATCTATATCGGAGTCACCTAGTGCAG,8600 fluorescence intensity (a.u.)
12,GCTAGCTGCTGTCTTGTGTTGTGTTGTGTTGTGTGGCATGCGGAGTCACCTAGTGCAG,8220 fluorescence intensity (a.u.)
13,GCGTTGAGGGCAGGCGGCGGCGCTTGGTGGCGGTGGGGCACGGAGTCACCTAGTGCAG,8370 fluorescence intensity (a.u.)
14,TCTACTTTTCTCCACTCTTTTGCTATAGGGGCTGGGGTGGCGGAGTCACCTAGTGCAG,14200 fluorescence intensity (a.u.)
15,CGTATGCTCCTTAGGTGATACTATGTCCCTATTTGCTTCACGGAGTCACCTAGTGCAG,8180 fluorescence intensity (a.u.)
16,CACCAAGCAGTCCCCTGTGTTCATCTTCTGAAGTCTGATTCGGAGTCACCTAGTGCAG,8360 fluorescence intensity (a.u.)
17,GGAGGAGGAGCTAGGGTTTCGGATGGGAGGAGGAGGAGGGCGGAGTCACCTAGTGCAG,8800 fluorescence intensity (a.u.)
18,ACCGACTCAAAAACCTAACGGCACTTTTTTTATTTTCAACCGGAGTCACCTAGTGCAG,10600 fluorescence intensity (a.u.)
19,TATGGACTGTTTTGTTTTGTTCCCCTAGCTAGAATTATTCCGGAGTCACCTAGTGCAG,9880 fluorescence intensity (a.u.)
20,GCCGACTCTTACTCCTCCGCCCACTCACCACGCGCGCTGCCGGAGTCACCTAGTGCAG,11000 fluorescence intensity (a.u.)
21,CTTCTTCTTGTCCTGCGCAACCGATGGGCGGGTTCTTGATCGGAGTCACCTAGTGCAG,18800 fluorescence intensity (a.u.)
22,CGATTATTTCACTAGAGGCAACCATACTGCTACCAAATCCCGGAGTCACCTAGTGCAG,10200 fluorescence intensity (a.u.)
23,GGAGGAGGAGGTGGTGGTGGTGGTGAAGCCGCGGAGGTGCCGGAGTCACCTAGTGCAG,18000 fluorescence intensity (a.u.)
24,TTGTACACTTATGATTTCCTATTTTTGCATATGATTTTGTCGGAGTCACCTAGTGCAG,8050 fluorescence intensity (a.u.)
25,TCTCTCTCTCTCTCTCTTCTCTTCTCTTTGTTTTCTTGTTCGGAGTCACCTAGTGCAG,9940 fluorescence intensity (a.u.)
26,GCTACACCGCACCCACCACAGCCAGACTTGAACTTGTTGACGGAGTCACCTAGTGCAG,8950 fluorescence intensity (a.u.)
27,GGTAGATTATATTAGGTTTTTCTTCGTGTTGTATTCACGACGGAGTCACCTAGTGCAG,8720 fluorescence intensity (a.u.)

row,Sequence,binding signal
1,CCGCCCTTAGACAGGCCCCGCCTCCGCCTCCGCGCCCACCCGGAGTCACCTAGTGCAG,27800 fluorescence intensity (a.u.)
2,TTCACGTTCAATGTTTGACCGTTCGTCTTATTTGAAAATTCGGAGTCACCTAGTGCAG,8550 fluorescence intensity (a.u.)
3,AGATTTGACTATCCTGCTGGAATCCGGTAACAATTTTTCACGGAGTCACCTAGTGCAG,9560 fluorescence intensity (a.u.)
4,GATTTTTTCGGACTTGGTCTCGGTCTTTTTGTTTGGTTATCGGAGTCACCTAGTGCAG,10200 fluorescence intensity (a.u.)
5,GGTGACCATTCCTAGTTTCCTACCCCTCATGTTTTTCTTTCGGAGTCACCTAGTGCAG,17000 fluorescence intensity (a.u.)
6,AAATGTGCTAAAAAGTCAACGGTGTCAAACATTTCGAAATCGGAGTCACCTAGTGCAG,16400 fluorescence intensity (a.u.)
7,TCGAGGAGTGGATGGACGGATGGGTGGGTCATCACTGGTCCGGAGTCACCTAGTGCAG,8840 fluorescence intensity (a.u.)
8,TTTCTGAGAGGCATAGTTCATGTTTCCCCATATATACTTCCGGAGTCACCTAGTGCAG,8830 fluorescence intensity (a.u.)
9,AAGCAGCAAAAGTCACACATACACTCTCTCTGCTACTACTCGGAGTCACCTAGTGCAG,8160 fluorescence intensity (a.u.)
10,TTTTTTGTCGGACTTTTTTCTTCATTTTTTACCTCTTTTGCGGAGTCACCTAGTGCAG,16900 fluorescence intensity (a.u.)
11,AATGGTCAAACGTTGGATAAAAAGTCAACGGCGTCATACACGGAGTCACCTAGTGCAG,14700 fluorescence intensity (a.u.)
12,GCGGGACTTGCAGATCCGAGCGGGCGGGGCGGGGCGGGTTCGGAGTCACCTAGTGCAG,22000 fluorescence intensity (a.u.)
13,GCTGTGGCGGAGGTGGGGAGGTGGAGGTGGAGGGGAGATGCGGAGTCACCTAGTGCAG,24600 fluorescence intensity (a.u.)
14,TTCTTCTTTTCTTTTTTTTTTGTTTTCTTCTCATTCTTCTCGGAGTCACCTAGTGCAG,10100 fluorescence intensity (a.u.)
15,AGGTTATAAGACGTTTTGACTTTGGTTAAAGTCAAACTACCGGAGTCACCTAGTGCAG,9600 fluorescence intensity (a.u.)
16,AGTGACCCTTATCTCTTCACCTATCTCTCTCCCTTCCCCTCGGAGTCACCTAGTGCAG,9580 fluorescence intensity (a.u.)
17,CTTTAATTTTAATTAGAGTTTCTTGCATCGGTTTCCAATGCGGAGTCACCTAGTGCAG,27700 fluorescence intensity (a.u.)
18,GAAAAAAATGTAAAAACTGTTGACTTTTAGTCAACGCCATCGGAGTCACCTAGTGCAG,16400 fluorescence intensity (a.u.)
19,TCACCACCACCATCACAACCCAATCCCAATCCAAACCACCCGGAGTCACCTAGTGCAG,8530 fluorescence intensity (a.u.)
20,TGGCGGCTCGGTGGCGGAGCTCCGGTGTGGGGTGGTGTGGCGGAGTCACCTAGTGCAG,8140 fluorescence intensity (a.u.)
21,TTCGTTTTGACTTTTTTCTTAGTAAAACTTTTATGTTTGACGGAGTCACCTAGTGCAG,11600 fluorescence intensity (a.u.)
22,CTACTAGTACAGGCTATATCGCTTACTCCCTTTGTCCTAACGGAGTCACCTAGTGCAG,8420 fluorescence intensity (a.u.)
23,TATGTTCATTTCCTTATTTGCCTCTCGTCATGTCTCTTGACGGAGTCACCTAGTGCAG,10200 fluorescence intensity (a.u.)
24,CTTCAACTTTCTCGTTTTCCGTCAGCACGCTTTCCAAACTCGGAGTCACCTAGTGCAG,9080 fluorescence intensity (a.u.)
25,GCCGGCTAAACTGGCTTATTGTACTTGCTCTTACTTGACTCGGAGTCACCTAGTGCAG,9430 fluorescence intensity (a.u.)
26,CCGTTTCATATTTAAATTGTTTTGACTTTTTTATAGTTAACGGAGTCACCTAGTGCAG,8140 fluorescence intensity (a.u.)
27,AATACATTTTACCTCGATTGTTATTAGCATATTTTTTTTGCGGAGTCACCTAGTGCAG,8890 fluorescence intensity (a.u.)
